This note sets out measurements from publication PMC7862700, “An all-to-all approach to the identification of sequence-specific readers for epigenetic DNA modifications on cytosine”.

What all share (experiment): DAPPL (digital affinity profiling via proximity ligation, sequencing); 10 mM Tris-HCl pH 7.5, 50 mM NaCl, 1 mM DTT, 4% glycerol, room temperature, 30 min; GST-TFs on glutathione beads, 16-mer random dsDNA library, 0.1% formaldehyde crosslink after washing; high values mean tight binding
Common to all, as to conditions: protein: recombinant; tags: N-terminal GST; dsDNA, one strand shown

The target of one assay is T1, GABPA (Homo sapiens, UniProt Q06546 1-454).
T1 sequence: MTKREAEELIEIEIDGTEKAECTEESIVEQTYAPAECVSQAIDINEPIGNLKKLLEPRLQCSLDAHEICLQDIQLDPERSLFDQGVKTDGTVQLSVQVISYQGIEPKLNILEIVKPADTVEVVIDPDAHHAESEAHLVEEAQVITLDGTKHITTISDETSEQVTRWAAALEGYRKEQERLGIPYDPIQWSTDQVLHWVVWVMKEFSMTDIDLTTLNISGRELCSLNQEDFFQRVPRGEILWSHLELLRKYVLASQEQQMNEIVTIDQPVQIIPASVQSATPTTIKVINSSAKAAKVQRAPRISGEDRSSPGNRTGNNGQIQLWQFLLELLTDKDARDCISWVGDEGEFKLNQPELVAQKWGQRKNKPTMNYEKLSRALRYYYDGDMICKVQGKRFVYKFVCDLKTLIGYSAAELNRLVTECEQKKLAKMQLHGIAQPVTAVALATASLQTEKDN
In outline:
(§1)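 GST fusions of human transcription factors were expressed in yeast and captured with glutathione beads. Once given DNA barcodes and pooled alongside a tag-only sample, they were incubated for 30 min at room temperature with 200 nmole of a random double-stranded 16-mer DNA library in Tris/NaCl/DTT/glycerol buffer, then washed, crosslinked (0.1% formaldehyde), proximity-ligated, PCR-amplified and sequenced on an Illumina NextSeq500. The binding signal of each hexamer is its read frequency for a factor divided by its frequency for the tag-only sample.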

In a further assay the target is T2, ERG (Homo sapiens, UniProt P11308 1-479).
T2 sequence: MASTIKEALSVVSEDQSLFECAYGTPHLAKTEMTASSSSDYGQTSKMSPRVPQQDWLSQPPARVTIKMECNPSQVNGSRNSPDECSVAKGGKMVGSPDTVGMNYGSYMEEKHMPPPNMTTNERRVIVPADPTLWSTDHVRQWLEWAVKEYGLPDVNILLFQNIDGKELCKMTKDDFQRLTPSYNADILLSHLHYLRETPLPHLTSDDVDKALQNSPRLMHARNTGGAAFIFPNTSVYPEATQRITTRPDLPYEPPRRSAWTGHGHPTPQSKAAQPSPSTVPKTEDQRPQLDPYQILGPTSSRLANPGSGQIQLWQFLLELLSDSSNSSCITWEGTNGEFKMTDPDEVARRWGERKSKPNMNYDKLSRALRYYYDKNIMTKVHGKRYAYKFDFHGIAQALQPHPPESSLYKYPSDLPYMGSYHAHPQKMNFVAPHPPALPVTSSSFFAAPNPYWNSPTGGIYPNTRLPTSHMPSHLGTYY
The method, boiled down: as §1

For another assay, the target named is ELF1 (Homo sapiens, UniProt P32519 1-619). In outline:
as §1

For a further assay, the target named is T3, EHF (Homo sapiens, UniProt Q9NZC4 1-300).
T3 sequence: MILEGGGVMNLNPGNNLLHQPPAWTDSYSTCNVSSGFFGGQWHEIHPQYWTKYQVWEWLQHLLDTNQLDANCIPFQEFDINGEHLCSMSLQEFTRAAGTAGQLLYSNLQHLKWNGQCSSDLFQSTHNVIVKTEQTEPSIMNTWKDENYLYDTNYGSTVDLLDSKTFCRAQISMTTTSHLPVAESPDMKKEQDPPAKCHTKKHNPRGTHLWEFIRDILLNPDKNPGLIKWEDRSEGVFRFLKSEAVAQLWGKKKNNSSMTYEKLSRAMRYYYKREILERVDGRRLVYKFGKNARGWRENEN
The method, boiled down: as §1

The next assay deals with SPIB (Homo sapiens, UniProt Q01892 1-262). In outline:
as §1

In a further assay the target is ETV5 (Homo sapiens, UniProt P41161 1-510). The method, boiled down: as §1
ETV5, sequence (P41161 whole entry): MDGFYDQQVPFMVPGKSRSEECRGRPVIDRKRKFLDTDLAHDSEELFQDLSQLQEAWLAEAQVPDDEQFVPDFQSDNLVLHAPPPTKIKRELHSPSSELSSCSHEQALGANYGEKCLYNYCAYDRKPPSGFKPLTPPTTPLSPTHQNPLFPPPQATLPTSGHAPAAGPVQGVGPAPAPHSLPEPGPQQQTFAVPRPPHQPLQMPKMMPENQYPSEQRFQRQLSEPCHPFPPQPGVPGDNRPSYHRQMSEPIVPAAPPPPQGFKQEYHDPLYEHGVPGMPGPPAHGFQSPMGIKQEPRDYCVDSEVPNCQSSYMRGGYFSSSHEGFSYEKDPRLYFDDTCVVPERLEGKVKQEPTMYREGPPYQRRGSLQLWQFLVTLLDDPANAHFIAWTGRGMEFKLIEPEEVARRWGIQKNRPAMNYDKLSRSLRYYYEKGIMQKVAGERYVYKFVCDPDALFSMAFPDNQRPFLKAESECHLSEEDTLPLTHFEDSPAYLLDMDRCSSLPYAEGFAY
A further assay has as its target T4, ELK4 (Homo sapiens, UniProt P28324-2 1-405).
T4 sequence: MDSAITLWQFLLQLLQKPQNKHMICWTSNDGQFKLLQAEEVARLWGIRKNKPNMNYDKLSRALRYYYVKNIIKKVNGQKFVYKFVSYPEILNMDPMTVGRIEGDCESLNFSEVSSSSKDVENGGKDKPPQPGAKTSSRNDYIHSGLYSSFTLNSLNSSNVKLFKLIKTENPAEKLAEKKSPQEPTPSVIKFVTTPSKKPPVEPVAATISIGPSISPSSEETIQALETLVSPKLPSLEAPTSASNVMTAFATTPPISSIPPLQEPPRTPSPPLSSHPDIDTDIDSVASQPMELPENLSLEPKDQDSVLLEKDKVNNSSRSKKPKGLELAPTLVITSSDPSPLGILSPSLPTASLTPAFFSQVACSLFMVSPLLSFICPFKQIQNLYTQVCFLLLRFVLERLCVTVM
In outline: as §1

The target in a further assay is T5, ETV2 (Homo sapiens, UniProt O00321 1-342).
T5 sequence: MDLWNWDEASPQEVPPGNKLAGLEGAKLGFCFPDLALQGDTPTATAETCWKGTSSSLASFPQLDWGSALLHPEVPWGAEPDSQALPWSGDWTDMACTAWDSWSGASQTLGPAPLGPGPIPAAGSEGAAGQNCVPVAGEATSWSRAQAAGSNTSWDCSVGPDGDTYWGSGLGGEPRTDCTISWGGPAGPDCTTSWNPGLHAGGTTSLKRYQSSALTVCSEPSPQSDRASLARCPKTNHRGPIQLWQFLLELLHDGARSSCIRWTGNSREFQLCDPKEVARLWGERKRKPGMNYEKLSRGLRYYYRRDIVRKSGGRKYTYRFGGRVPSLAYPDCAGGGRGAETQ
The method, boiled down: as §1

The target in another assay is T6, ELF3 (Homo sapiens, UniProt P78545 1-371).
T6 sequence: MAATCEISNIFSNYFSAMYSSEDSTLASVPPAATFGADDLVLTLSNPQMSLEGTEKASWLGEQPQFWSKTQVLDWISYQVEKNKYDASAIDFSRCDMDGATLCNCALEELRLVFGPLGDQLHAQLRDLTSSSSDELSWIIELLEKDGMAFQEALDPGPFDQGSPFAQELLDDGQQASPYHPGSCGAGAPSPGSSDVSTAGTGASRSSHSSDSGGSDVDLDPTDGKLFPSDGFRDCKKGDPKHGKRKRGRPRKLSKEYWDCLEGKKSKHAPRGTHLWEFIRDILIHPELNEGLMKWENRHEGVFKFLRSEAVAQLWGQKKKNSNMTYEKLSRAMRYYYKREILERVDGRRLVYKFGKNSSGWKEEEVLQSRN
The method, boiled down:
as §1

For a further assay, the target named is ETV1 (Homo sapiens, UniProt P50549 1-477). In outline:
as §1

The target of a further assay is T7, ERF (Homo sapiens, UniProt P50548 1-548).
T7 sequence: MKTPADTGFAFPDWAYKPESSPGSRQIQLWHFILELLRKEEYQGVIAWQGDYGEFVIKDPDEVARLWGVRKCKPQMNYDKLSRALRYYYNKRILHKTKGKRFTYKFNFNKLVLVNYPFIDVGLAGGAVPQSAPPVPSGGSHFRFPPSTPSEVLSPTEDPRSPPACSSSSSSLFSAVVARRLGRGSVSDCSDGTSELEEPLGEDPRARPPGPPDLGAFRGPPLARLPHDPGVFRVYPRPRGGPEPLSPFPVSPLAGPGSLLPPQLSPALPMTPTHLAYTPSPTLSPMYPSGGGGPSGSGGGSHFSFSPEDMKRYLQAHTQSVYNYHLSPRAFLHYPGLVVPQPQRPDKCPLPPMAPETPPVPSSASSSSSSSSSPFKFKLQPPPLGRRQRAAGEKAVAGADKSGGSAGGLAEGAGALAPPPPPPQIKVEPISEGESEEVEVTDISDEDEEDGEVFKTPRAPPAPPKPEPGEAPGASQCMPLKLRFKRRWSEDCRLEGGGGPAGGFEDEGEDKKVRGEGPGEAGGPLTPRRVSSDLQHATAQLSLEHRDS
In outline: as §1

The target in the next assay is T8, ETV3L (Homo sapiens, UniProt Q6ZN32 1-361).
T8 sequence: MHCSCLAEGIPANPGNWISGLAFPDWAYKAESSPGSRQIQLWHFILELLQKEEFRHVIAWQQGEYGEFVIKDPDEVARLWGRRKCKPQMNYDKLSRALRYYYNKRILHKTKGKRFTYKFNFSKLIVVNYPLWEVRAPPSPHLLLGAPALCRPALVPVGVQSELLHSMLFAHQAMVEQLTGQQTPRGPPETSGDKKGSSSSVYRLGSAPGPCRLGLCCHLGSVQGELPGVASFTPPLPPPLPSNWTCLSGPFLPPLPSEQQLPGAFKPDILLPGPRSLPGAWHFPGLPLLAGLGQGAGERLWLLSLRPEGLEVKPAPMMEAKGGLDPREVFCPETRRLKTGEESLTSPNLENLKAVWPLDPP
The method, boiled down:
as §1

The target in the next assay is T9, ETV3 (Homo sapiens, UniProt P41162-2 1-143).
T9 sequence: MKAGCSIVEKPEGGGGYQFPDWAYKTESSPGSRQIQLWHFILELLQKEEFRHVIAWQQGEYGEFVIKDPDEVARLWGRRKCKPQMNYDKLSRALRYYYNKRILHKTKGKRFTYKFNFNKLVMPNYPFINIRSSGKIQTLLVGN
The method, boiled down:
as §1

ETV1, sequence (P50549 whole entry): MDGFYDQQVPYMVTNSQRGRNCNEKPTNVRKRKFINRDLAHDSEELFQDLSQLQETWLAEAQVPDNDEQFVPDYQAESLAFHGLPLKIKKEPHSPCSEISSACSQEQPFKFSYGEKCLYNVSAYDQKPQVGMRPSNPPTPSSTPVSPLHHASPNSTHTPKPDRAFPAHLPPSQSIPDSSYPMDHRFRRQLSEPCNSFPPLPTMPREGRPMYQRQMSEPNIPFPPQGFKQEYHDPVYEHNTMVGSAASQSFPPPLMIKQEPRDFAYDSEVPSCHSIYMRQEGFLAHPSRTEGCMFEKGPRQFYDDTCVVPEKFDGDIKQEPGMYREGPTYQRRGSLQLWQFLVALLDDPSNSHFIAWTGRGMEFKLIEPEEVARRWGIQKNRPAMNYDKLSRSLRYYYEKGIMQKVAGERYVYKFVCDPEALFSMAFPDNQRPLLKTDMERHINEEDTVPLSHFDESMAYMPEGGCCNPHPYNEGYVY
SPIB, sequence (Q01892 whole entry): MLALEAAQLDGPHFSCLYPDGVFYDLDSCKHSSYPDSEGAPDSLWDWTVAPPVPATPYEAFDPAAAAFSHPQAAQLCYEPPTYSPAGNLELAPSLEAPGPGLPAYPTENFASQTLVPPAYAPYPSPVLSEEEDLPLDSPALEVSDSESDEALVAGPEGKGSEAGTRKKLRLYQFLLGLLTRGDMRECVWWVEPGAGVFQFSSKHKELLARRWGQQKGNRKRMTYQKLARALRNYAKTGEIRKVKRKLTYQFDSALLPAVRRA
ELF1, sequence (P32519 whole entry): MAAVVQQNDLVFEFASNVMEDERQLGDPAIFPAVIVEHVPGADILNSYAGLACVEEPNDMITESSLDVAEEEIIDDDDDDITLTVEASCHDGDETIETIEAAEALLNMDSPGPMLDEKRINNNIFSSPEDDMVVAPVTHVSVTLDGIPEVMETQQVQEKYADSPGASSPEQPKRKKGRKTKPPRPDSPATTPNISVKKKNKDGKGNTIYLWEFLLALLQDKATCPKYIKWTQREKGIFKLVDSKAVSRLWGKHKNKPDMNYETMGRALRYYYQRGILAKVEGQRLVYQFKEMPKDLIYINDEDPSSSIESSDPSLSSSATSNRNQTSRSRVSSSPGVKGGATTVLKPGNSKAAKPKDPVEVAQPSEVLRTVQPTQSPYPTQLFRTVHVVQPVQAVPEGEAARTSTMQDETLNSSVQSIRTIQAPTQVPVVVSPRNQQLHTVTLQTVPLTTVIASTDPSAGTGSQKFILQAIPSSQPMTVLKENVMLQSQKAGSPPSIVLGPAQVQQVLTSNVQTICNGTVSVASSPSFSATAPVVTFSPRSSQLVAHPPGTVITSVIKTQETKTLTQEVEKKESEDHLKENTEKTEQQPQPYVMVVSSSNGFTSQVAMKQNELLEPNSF

With TGAAAT, the binding signal with GABPA is 1.03 fold enrichment (6-mer frequency, TF over GST control); with ERG, 1.02 fold enrichment (6-mer frequency, TF over GST control); with ELF1 it was 1 fold enrichment (6-mer frequency, TF over GST control); with EHF, 1.01 fold enrichment (6-mer frequency, TF over GST control); in the assay with SPIB it was 1.01 fold enrichment (6-mer frequency, TF over GST control); with ETV5 it was 1.07 fold enrichment (6-mer frequency, TF over GST control). Also, the binding signal in the assay with ELK4 was 1.04 fold enrichment (6-mer frequency, TF over GST control); with ETV2, 1.04 fold enrichment (6-mer frequency, TF over GST control); with ELF3, 1.09 fold enrichment (6-mer frequency, TF over GST control); in the assay with ETV1, 1.08 fold enrichment (6-mer frequency, TF over GST control); with ERF, 1.01 fold enrichment (6-mer frequency, TF over GST control); with ETV3L, 1.04 fold enrichment (6-mer frequency, TF over GST control). In addition, the binding signal with ETV3 was 1.03 fold enrichment (6-mer frequency, TF over GST control).
Regarding CGAAGG, the binding signal is 1 fold enrichment (6-mer frequency, TF over GST control) in the assay with GABPA; 1.03 fold enrichment (6-mer frequency, TF over GST control) with EHF; 1.05 fold enrichment (6-mer frequency, TF over GST control) with ETV5; 1.06 fold enrichment (6-mer frequency, TF over GST control) with ELK4.
